Laboratory results from publication PMC7862700, “An all-to-all approach to the identification of sequence-specific readers for epigenetic DNA modifications on cytosine”.

Assays:
Experiment in all cases: DAPPL (digital affinity profiling via proximity ligation, sequencing); 10 mM Tris-HCl pH 7.5, 50 mM NaCl, 1 mM DTT, 4% glycerol, room temperature, 30 min; GST-TFs on glutathione beads, 16-mer random dsDNA library, 0.1% formaldehyde crosslink after washing; high values mean tight binding
[1] = molecular target: T1, FLI1 (Homo sapiens, UniProt Q01543 1-452); settings: protein: recombinant; tags: N-terminal GST; dsDNA, one strand shown
T1 sequence: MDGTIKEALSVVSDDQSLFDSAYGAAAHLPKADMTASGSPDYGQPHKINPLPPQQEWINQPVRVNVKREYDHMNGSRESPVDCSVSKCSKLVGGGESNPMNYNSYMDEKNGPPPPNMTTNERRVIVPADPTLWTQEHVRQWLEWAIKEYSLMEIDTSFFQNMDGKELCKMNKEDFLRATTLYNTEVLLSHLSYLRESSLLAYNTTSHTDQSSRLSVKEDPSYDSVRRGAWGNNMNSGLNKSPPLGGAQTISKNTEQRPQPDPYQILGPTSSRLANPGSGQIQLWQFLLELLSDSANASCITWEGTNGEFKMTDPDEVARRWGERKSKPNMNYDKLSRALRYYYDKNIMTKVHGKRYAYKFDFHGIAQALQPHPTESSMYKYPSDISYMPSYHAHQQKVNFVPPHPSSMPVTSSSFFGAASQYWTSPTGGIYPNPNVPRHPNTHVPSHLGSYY
Outline: (§1)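 A tag-only sample was pooled with DNA-barcoded human transcription factors that had been expressed in yeast as GST fusions and captured on glutathione beads. The pools were incubated for 30 min at room temperature with 200 nmole of a random double-stranded 16-mer DNA library in Tris/NaCl/DTT/glycerol buffer, then washed, crosslinked with 0.1% formaldehyde, proximity-ligated (BsaI/T4 ligase, 1 h, 37 °C), PCR-amplified and sequenced on an Illumina NextSeq500. Binding signal is each hexamer's read frequency for a factor divided by its frequency for the tag-only sample.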

[2] = molecular target: T2, ELK1 (Homo sapiens, UniProt P19419 1-428); settings: protein: recombinant; tags: N-terminal GST; dsDNA, one strand shown
T2 sequence: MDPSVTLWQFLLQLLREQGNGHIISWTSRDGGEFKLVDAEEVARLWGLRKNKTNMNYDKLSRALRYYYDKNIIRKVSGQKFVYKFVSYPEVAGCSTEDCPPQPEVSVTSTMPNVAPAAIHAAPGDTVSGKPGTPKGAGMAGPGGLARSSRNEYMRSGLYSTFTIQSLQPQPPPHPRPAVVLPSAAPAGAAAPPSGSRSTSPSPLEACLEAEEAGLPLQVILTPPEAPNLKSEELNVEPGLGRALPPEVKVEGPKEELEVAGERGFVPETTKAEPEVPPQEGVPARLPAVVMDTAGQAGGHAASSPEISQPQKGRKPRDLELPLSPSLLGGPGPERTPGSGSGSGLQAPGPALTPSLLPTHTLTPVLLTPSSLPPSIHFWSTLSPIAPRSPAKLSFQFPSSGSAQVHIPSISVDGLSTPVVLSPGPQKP
Outline: as §1

[3] = molecular target: T3, GABPA (Homo sapiens, UniProt Q06546 1-454); settings: protein: recombinant; tags: N-terminal GST; dsDNA, one strand shown
T3 sequence: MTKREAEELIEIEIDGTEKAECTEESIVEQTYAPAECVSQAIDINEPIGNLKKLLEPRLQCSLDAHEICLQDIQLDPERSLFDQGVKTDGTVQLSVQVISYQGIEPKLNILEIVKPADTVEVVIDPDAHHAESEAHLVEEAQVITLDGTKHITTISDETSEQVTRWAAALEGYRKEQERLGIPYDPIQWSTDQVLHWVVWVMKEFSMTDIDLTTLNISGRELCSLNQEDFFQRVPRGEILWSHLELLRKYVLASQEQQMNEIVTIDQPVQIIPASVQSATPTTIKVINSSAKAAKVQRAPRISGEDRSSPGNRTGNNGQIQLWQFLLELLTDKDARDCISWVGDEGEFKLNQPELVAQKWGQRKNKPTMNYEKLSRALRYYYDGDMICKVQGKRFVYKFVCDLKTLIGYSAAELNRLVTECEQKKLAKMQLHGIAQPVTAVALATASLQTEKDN
Outline: as §1

[4] = molecular target: T4, ERG (Homo sapiens, UniProt P11308 1-479); settings: protein: recombinant; tags: N-terminal GST; dsDNA, one strand shown
T4 sequence: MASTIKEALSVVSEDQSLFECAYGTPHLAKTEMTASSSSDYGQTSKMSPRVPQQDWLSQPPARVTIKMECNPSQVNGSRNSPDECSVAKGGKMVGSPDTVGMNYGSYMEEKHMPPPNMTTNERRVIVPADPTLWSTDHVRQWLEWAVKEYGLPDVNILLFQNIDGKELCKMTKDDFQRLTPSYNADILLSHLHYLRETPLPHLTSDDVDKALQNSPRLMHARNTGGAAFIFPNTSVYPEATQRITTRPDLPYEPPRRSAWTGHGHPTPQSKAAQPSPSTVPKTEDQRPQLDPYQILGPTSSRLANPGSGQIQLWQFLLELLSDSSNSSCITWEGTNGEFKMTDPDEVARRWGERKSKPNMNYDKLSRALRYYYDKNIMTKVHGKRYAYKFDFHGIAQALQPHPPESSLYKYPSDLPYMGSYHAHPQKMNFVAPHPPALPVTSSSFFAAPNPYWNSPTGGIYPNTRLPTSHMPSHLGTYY
Outline: as §1

[5] = molecular target: ELF1 (Homo sapiens, UniProt P32519 1-619); settings: protein: recombinant; tags: N-terminal GST; dsDNA, one strand shown
Outline: as §1

[6] = molecular target: T5, EHF (Homo sapiens, UniProt Q9NZC4 1-300); settings: protein: recombinant; tags: N-terminal GST; dsDNA, one strand shown
T5 sequence: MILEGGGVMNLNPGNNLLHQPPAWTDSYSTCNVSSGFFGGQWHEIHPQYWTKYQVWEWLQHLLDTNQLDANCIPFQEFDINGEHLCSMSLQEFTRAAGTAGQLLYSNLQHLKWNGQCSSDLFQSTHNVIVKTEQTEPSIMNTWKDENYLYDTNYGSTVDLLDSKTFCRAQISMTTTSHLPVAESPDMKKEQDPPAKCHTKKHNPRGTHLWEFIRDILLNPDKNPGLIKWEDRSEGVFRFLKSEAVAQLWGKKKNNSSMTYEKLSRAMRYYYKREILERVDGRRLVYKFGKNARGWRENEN
Outline: as §1

[7] = molecular target: SPI1 (Homo sapiens, UniProt P17947 1-270); settings: protein: recombinant; tags: N-terminal GST; dsDNA, one strand shown
Outline: as §1

[8] = molecular target: SPIB (Homo sapiens, UniProt Q01892 1-262); settings: protein: recombinant; tags: N-terminal GST; dsDNA, one strand shown
Outline: as §1

[9] = molecular target: T6, ELK3 (Homo sapiens, UniProt P41970 1-407); settings: protein: recombinant; tags: N-terminal GST; dsDNA, one strand shown
T6 sequence: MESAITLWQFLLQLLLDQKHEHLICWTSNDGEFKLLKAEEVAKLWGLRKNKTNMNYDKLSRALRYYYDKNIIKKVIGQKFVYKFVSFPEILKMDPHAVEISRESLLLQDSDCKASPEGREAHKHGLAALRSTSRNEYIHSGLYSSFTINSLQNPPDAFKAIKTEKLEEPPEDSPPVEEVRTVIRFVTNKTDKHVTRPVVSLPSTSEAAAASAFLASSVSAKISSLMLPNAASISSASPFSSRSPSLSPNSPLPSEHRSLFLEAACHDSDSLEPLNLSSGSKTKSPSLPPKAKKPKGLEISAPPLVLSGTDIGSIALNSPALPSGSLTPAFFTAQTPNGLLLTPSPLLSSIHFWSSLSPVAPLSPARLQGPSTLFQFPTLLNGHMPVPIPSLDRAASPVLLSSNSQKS
Outline: as §1

[10] = molecular target: T7, FEV (Homo sapiens, UniProt Q99581 1-238); settings: protein: recombinant; tags: N-terminal GST; dsDNA, one strand shown
T7 sequence: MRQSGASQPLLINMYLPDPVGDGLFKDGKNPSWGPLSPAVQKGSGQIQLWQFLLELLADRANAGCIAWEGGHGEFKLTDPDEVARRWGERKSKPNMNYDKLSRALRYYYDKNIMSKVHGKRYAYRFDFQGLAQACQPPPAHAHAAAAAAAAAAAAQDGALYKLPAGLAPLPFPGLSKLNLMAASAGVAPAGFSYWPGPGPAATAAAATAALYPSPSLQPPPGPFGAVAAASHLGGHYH
Outline: as §1

[11] = molecular target: ETV5 (Homo sapiens, UniProt P41161 1-510); settings: protein: recombinant; tags: N-terminal GST; dsDNA, one strand shown
Outline: as §1

[12] = molecular target: HSF1 (Homo sapiens, UniProt Q00613 1-529); settings: protein: recombinant; tags: N-terminal GST; chain copies: 3; dsDNA, one strand shown
Outline: as §1

[13] = molecular target: T8, SPIC (Homo sapiens, UniProt Q8N5J4 1-248); settings: protein: recombinant; tags: N-terminal GST; dsDNA, one strand shown
T8 sequence: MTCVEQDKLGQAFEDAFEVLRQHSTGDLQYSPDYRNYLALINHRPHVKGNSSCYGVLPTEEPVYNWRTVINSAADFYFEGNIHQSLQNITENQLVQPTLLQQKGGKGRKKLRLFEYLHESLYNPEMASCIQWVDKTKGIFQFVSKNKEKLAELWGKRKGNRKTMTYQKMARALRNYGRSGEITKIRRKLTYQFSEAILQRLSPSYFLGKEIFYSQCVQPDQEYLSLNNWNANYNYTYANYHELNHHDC
Outline: as §1

[14] = molecular target: ELF4 (Homo sapiens, UniProt Q99607 1-663); settings: protein: recombinant; tags: N-terminal GST; dsDNA, one strand shown
Outline: as §1

[15] = molecular target: T9, ELK4 (Homo sapiens, UniProt P28324-2 1-405); settings: protein: recombinant; tags: N-terminal GST; dsDNA, one strand shown
T9 sequence: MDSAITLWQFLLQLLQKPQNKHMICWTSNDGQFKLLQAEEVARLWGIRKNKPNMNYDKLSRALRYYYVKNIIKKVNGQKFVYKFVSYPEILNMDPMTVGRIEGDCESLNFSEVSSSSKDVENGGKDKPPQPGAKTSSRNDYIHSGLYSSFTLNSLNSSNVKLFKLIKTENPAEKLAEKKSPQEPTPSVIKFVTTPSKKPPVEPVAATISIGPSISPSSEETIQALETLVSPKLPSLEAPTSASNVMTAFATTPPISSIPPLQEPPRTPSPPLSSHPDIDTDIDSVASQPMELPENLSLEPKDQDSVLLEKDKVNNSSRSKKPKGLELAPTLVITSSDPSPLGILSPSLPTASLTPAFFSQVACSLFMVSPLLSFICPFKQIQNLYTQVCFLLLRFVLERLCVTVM
Outline: as §1

[16] = molecular target: T10, ETV2 (Homo sapiens, UniProt O00321 1-342); settings: protein: recombinant; tags: N-terminal GST; dsDNA, one strand shown
T10 sequence: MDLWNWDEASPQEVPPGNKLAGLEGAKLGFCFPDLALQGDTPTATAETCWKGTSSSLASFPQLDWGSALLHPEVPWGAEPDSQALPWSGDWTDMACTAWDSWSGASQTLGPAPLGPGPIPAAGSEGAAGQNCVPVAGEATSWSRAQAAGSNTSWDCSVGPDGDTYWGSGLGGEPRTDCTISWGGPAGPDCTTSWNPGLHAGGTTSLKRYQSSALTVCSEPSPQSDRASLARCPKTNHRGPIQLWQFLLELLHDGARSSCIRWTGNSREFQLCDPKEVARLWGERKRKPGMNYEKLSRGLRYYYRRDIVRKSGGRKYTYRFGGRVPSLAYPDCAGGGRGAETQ
Outline: as §1

[17] = molecular target: T11, ELF3 (Homo sapiens, UniProt P78545 1-371); settings: protein: recombinant; tags: N-terminal GST; dsDNA, one strand shown
T11 sequence: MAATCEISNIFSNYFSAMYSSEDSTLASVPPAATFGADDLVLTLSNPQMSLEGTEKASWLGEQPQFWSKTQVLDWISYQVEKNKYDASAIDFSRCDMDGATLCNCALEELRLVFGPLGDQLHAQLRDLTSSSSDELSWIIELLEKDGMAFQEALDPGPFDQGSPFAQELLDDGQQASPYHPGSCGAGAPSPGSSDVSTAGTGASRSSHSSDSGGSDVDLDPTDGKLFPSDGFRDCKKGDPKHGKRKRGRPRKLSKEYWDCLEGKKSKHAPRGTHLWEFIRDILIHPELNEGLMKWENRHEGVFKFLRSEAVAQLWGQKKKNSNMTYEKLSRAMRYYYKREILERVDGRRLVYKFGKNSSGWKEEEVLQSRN
Outline: as §1

[18] = molecular target: CRX (Homo sapiens, UniProt O43186 1-299); settings: protein: recombinant; tags: N-terminal GST; dsDNA, one strand shown
Outline: as §1

[19] = molecular target: ETV1 (Homo sapiens, UniProt P50549 1-477); settings: protein: recombinant; tags: N-terminal GST; dsDNA, one strand shown
Outline: as §1

Chain of ELF4 (Q99607 whole entry): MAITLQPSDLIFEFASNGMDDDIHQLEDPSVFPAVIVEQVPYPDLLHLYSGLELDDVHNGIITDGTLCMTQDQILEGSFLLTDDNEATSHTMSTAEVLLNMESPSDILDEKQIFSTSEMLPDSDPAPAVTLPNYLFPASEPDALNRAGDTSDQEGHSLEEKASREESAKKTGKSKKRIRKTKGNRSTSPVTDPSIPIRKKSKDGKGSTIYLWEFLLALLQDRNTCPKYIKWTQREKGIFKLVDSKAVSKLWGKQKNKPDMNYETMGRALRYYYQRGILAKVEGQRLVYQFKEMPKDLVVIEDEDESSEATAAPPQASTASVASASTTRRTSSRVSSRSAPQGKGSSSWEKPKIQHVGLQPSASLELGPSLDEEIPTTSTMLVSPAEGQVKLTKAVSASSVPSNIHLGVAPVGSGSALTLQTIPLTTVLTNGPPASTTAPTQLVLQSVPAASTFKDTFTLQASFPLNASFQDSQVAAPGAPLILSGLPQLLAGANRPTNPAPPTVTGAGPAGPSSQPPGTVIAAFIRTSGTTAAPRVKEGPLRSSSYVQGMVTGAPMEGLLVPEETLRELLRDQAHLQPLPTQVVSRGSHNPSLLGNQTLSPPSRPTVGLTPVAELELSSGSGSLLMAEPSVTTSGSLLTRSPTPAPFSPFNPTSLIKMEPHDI
Chain of ETV1 (P50549 whole entry): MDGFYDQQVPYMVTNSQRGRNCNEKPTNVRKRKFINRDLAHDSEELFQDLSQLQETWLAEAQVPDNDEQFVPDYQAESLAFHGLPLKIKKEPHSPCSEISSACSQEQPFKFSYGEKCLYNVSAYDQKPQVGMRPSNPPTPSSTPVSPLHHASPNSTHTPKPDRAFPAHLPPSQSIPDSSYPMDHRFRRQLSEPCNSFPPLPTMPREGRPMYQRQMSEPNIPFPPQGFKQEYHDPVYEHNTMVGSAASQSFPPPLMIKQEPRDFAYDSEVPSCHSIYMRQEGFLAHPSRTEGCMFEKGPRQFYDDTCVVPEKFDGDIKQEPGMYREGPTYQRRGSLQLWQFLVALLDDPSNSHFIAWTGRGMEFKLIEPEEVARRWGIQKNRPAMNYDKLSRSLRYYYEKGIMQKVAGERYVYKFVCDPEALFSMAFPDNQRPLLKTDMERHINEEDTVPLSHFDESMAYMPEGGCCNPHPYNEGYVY
Chain of SPIB (Q01892 whole entry): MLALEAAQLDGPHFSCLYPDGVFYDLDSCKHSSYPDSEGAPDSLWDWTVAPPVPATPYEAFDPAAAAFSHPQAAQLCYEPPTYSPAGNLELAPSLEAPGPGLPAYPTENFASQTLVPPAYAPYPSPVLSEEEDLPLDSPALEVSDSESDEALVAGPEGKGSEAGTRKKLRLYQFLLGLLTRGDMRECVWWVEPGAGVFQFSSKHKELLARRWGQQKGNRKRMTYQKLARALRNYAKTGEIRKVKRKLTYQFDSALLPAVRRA
Chain of ETV5 (P41161 whole entry): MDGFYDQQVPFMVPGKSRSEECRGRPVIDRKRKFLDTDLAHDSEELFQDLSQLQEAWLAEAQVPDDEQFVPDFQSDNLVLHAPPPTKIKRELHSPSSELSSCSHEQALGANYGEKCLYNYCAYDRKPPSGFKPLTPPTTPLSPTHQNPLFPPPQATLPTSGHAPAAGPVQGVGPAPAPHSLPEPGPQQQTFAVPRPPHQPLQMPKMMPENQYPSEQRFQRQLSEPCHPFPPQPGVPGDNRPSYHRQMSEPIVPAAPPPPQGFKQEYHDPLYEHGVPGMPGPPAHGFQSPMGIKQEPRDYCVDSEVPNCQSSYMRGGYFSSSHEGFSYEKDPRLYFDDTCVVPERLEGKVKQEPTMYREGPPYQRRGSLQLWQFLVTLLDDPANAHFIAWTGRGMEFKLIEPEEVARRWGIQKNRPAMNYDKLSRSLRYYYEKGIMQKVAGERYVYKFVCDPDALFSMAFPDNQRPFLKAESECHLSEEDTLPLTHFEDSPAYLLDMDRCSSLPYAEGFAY
Chain of HSF1 (Q00613 whole entry): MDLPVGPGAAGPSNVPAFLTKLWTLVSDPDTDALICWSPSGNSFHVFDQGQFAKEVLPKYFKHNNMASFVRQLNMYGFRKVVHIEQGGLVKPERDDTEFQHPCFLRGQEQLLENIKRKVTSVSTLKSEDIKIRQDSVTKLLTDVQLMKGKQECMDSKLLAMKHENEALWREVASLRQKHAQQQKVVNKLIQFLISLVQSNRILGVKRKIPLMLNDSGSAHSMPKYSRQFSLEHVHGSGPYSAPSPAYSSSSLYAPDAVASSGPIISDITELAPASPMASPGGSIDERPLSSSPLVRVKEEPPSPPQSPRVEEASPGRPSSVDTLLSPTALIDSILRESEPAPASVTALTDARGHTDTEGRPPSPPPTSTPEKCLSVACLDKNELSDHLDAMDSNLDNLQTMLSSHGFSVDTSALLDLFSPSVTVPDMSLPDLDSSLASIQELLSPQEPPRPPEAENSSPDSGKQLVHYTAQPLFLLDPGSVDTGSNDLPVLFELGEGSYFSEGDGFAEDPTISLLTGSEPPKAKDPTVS
Chain of CRX (O43186 whole entry): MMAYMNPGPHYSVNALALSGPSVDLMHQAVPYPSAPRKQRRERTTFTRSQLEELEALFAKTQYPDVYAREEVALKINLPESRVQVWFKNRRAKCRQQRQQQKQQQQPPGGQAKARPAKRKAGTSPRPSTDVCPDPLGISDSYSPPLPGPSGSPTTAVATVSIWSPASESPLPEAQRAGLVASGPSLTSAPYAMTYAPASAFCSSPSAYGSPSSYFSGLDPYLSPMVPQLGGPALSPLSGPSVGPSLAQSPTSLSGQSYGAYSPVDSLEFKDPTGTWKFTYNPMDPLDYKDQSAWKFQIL
Chain of ELF1 (P32519 whole entry): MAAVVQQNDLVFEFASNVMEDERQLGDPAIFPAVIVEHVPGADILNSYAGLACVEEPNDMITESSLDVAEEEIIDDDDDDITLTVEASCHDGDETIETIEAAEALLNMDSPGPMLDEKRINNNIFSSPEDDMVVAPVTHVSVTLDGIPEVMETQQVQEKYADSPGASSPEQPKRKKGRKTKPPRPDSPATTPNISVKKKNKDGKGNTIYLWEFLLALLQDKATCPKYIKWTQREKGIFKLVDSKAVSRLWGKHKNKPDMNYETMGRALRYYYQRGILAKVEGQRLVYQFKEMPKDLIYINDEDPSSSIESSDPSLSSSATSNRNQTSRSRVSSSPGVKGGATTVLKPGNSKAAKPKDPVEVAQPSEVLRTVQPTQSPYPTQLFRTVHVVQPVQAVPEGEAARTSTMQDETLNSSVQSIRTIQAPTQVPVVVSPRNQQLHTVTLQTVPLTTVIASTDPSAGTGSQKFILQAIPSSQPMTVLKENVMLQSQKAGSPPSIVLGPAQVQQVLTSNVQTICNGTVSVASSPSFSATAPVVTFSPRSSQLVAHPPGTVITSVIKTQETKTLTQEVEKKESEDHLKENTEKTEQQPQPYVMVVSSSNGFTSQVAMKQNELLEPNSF

Sequence: AATATA
- binding signal [1]: 1.28 fold enrichment (6-mer frequency, TF over GST control)
- binding signal [2]: 1.38 fold enrichment (6-mer frequency, TF over GST control)
- binding signal [3]: 1.35 fold enrichment (6-mer frequency, TF over GST control)
- binding signal [4]: 1.33 fold enrichment (6-mer frequency, TF over GST control)
- binding signal [5]: 1.37 fold enrichment (6-mer frequency, TF over GST control)
- binding signal [6]: 1.42 fold enrichment (6-mer frequency, TF over GST control)
- binding signal [7]: 1.37 fold enrichment (6-mer frequency, TF over GST control)
- binding signal [8]: 1.28 fold enrichment (6-mer frequency, TF over GST control)
- binding signal [9]: 1.43 fold enrichment (6-mer frequency, TF over GST control)
- binding signal [10]: 1.3 fold enrichment (6-mer frequency, TF over GST control)
- binding signal [11]: 1.33 fold enrichment (6-mer frequency, TF over GST control)
- binding signal [12]: 1.38 fold enrichment (6-mer frequency, TF over GST control)
- binding signal [13]: 1.29 fold enrichment (6-mer frequency, TF over GST control)
- binding signal [14]: 1.3 fold enrichment (6-mer frequency, TF over GST control)
- binding signal [15]: 1.39 fold enrichment (6-mer frequency, TF over GST control)
- binding signal [16]: 1.35 fold enrichment (6-mer frequency, TF over GST control)
- binding signal [17]: 1.5 fold enrichment (6-mer frequency, TF over GST control)
- binding signal [18]: 1.62 fold enrichment (6-mer frequency, TF over GST control)
- binding signal [19]: 1.39 fold enrichment (6-mer frequency, TF over GST control)
